This is a sample that favours compounds with a hit; in the whole collection about 5.8% have one here.
12-LOX inh = ALOX12 (human) lipoxygenase inhibition | Potency, µM (series often up to 108 µM), actives largely listed as inhibitors | AID 1671190 | actives 1.1% (n = 580,000) | purified 12hLO, xylenol orange hydroperoxide absorbance
Target sequence (P18054 whole entry, looked up): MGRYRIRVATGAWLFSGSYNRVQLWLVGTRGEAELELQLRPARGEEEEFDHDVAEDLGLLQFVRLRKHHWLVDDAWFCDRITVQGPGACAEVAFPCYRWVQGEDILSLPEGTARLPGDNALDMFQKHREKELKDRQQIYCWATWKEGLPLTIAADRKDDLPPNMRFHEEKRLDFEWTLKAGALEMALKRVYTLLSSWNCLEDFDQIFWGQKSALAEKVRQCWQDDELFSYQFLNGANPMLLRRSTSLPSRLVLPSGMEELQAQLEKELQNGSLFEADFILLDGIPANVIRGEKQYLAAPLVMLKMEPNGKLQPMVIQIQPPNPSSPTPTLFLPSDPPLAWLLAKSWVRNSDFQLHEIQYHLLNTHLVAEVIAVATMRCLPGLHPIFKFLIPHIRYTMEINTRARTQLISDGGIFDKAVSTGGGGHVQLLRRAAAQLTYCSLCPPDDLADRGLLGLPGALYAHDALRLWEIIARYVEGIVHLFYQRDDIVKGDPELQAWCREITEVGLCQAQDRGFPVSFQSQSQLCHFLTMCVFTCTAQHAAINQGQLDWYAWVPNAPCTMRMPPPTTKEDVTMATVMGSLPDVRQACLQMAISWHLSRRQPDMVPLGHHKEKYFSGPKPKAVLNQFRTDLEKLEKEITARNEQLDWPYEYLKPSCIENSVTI
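Hydroperoxide product was detected by ferrous iron/xylenol orange as the 573 to 405 nm absorbance ratio. Arachidonic acid at 40 uM (final) was turned over for 30 min at room temperature by 150 nM human 12hLO, pH 7.0 Hepes buffer, after 15 min compound preincubation.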
KB-3-1 tox = KB-3-1 parental cell cytotoxicity. Potency, µM (highest dose often 46.1 µM), usual class: cytotoxic. KB-3-1 viability, CellTiter-Glo ATP luminescence, 72 h. AID 1347075. actives 1.4% (n = 400,000); note: nearly all actives have a fitted effect of over 60% in size
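Cytotoxicity in the drug-sensitive parental line KB-3-1 was scored as loss of CellTiter-Glo luminescence following 72 h incubation with compound. Values come from curve fitting of normalized concentration-response data.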
KB-V1 MDR tox = kills drug-selected multidrug resistant KB-V1 cells. KB-V1 MDR cells viability, CellTiter-Glo, 72 h. Potency, µM (doses to about 46.1 µM), usual class: cytotoxic. actives 3.4% (n = 400,000); note: nearly all actives have a fitted effect of over 60% in size
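KB-V1 MDR subline cells in DMEM (phenol-red free, 10% FBS) exposed to compounds in qHTS concentration series for 72 h at 37 degrees C. Viability read by CellTiter-Glo luminescence; concentration-effect curves fitted after normalization and correction.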
SW480 rereplic = induces DNA re-replication in SW480 colon adenocarcinoma cells; SW480 DNA re-replication, Hoechst DNA content imaging, 48 h; Potency, µM (titrated, usually from 46.1 µM), most hits filed as activators; actives 1.8% (n = 340,000); AID 624297; note: nearly all actives have a fitted effect of over 55% in size
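Quantitative HTS format with DMSO vehicle controls; 48 hr drug incubation at 37 C, then 40 min Hoechst staining and scanning imager measurement at 405 nm excitation.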
MCF10A rerep = inducers of DNA re-replication in MCF 10A breast cells | MCF 10A DNA re-replication, Hoechst nuclear intensity, 48 h | Potency, µM (doses to about 46.1 µM), hits mostly activators | actives 2.9% (n = 350,000); note: nearly all actives have a fitted effect of over 50% in size
PINK1 modulator = changes PINK1 expression; PINK1 immunofluorescence, high-content cytometry, 24 h; Potency, µM (top dose mostly 76.6 µM), most hits filed as activators; actives 0.2% (n = 410,000); AID 624263; active = well fitted activation curve with a large enough effect; inconclusive = small, poorly fitted or top-dose-only effect; cell line not stated here; note: nearly all actives have a fitted effect of over 65% in size
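Stable cell line treated 24 h with compounds at 5 concentrations (CCCP controls), then fixed and immunostained for PINK1 plus nuclear and cell stains; PINK1 immunofluorescence quantified by laser-scanning microplate cytometry.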
Numbers stand for hits; 0 = inactive; ? = inconclusive; - = no result shown; [ ] = another dose, or the depositor's remark. Unless noted, calls come from the whole dose curve; as a rule, active = well fitted curve in the direction sought with a large enough effect; inconclusive = small, poorly fitted or top-dose-only effect, or another doubt; inactive = no such curve, though single readings can be large; an effect the other way counts as inactive or inconclusive.

SMILES	12-LOX inh	KB-3-1 tox	KB-V1 MDR tox	SW480 rereplic	MCF10A rerep	PINK1 modulator
O=C(Nc1ccc(C(F)(F)F)cc1)c1cc(-c2cccnc2)nc2ccc(Br)cc12	0	0	?	?	5.2µM	0
COc1ccc(NS(=O)(=O)c2cc([N+](=O)[O-])ccc2N/N=C\c2c(C)[nH]c3ccccc23)cc1	0	?	?	0	9.2µM	0
COC(=O)c1cc(-c2cccc(C)c2)nc2ccccc12	0	-	-	-	-	-
CN1CCN(c2oc(COc3ccccc3F)nc2C#N)CC1	0	-	-	-	-	-
Cc1ccc(OCc2nc(C#N)c(NCc3ccncc3)o2)c(C)c1	0	-	-	-	-	-
COc1ccc(/C=C2\SC(=S)N(CCCC(=O)N3CCOCC3)C2=O)cc1	45µM	23µM	?	?	?	0
O=C(CSc1nc(-c2ccccc2)cc(=O)[nH]1)Nc1ccc(Cl)c(Cl)c1	0	-	-	-	-	-
O=C1CC(/C=C/c2ccccn2)=Nc2ccccc2N1	0	18.4µM	?	?	0	0
CC(C)(C)C(=O)NC(=S)Nc1cc(C(F)(F)F)ccc1N1CCOCC1	35µM	0	?	?	?	0
COc1cc(NC(=O)c2ccc(C#N)cc2F)ccc1NC(=O)c1cc2ccccc2o1	0	-	-	-	-	-
COc1ccc(C2NC(=O)NC3=C2C(=O)N(Cc2ccccc2)C3)cc1OC (configuration not stated)	0	-	-	-	-	-
CC(C)C(=O)Nc1ccc2c(C(C(=O)O)N3CCN(c4ncccc4C#N)CC3)c[nH]c2c1 (configuration not stated)	0	-	-	-	-	-
CCCCOCCN(C)CC(=O)NCCCOC	0	-	-	-	-	-
N#CCC(=O)N/N=C/c1cn(Cc2cccc3ccccc23)c2ccccc12	0	?	0	14.6µM	5.17µM	0
O=C1c2ccccc2C(=O)N1c1ncc(Cc2ccc(Cl)cc2)s1	0	0	0	0	0	0
CC(C)NC(=O)C[C@@H]1CCNC[C@@H]1Cc1cc(CSc2ccccc2)on1	0	-	-	-	-	-
COc1ccc(C2NC(=O)C(C#N)=C(S)N2c2ccccc2)cc1OC (configuration not stated)	?	0	0	0	?	0
O=c1n(CC2CO2)c(=O)n(CC2CO2)c(=O)n1CC1CO1 (configuration not stated)	0	?	0	9.2µM	1.84µM	0
CC(=O)N(c1ccccc1C)C1CCCC1	0	0	0	0	0	0
OC1(c2ccccc2)CCN(Cc2ccccc2)C2CCCCC21 (configuration not stated)	0	0	23.1µM	0	0	0
CCOC(=O)C1CCN(C(=O)C2CCN(S(=O)(=O)c3cc(Cl)ccc3Cl)CC2)CC1	0	0	23µM	0	0	0
Clc1ccc(CN2CCCCCCC2)cc1	?	0	0	0	0	0
CCOC(=O)c1c(-c2ccccc2)csc1NC(=O)CCN1CCOCC1	?	0	?	-	?	0
CNc1nc(-c2ccccc2)[n+](-c2ccc(C)cc2)s1	7.1µM	0	0	0	?	0
CCOC(=O)C(NC(=O)CCl)(Nc1sc(C)c(CC)c1C#N)C(F)(F)F (configuration not stated)	0	0	?	16µM	?	0
SMILES	12-LOX inh	KB-3-1 tox	KB-V1 MDR tox	SW480 rereplic	MCF10A rerep	PINK1 modulator
CCCc1ccc(C(=O)CSc2nc(CN3CCOCC3)nc3ccccc23)cc1	0	-	-	-	-	-
CC(C)SC1=NC(C)(C)C=C(/C=C/c2c(Cl)cccc2Cl)N1	-	15µM	0	?	18µM	0
COc1ccc(C(=O)N2CC(Oc3ccccc3-c3nc(-c4cnccn4)no3)C2)cn1	0	-	-	-	-	-
CC(=O)C1=C(O)C(=O)N(Cc2ccccc2)C1c1ccc(Br)cc1 (configuration not stated)	11µM	0	0	0	0	0
S=C(NCCCc1ccccc1)Nc1ccc(Cl)cc1	40µM	0	?	-	?	?
O=c1c2ccccc2nc2n1CCc1c-2[nH]c2ccccc12	?	0	?	0	0	0
C=C(Cl)CN1CCC(CC(N)=O)CC1	0	-	-	-	-	-
Cc1ccc(C(O)(c2ccccc2)c2ccccc2C(C)N(C)C)c(C)c1 (configuration not stated)	0	0	18.4µM	0	0	0
CC(C)(C)NC(=O)C(c1ccc(-c2ccccc2)cc1)N(C[C@H]1CC[C@@H]([C@@H]2CC[C@H](CO)O2)O1)C(=O)c1cccc(Cl)c1 (some centres not stated)	0	14.6µM	0	0[9.22 µM]	?	0
O[C@H]1CN(Cc2cccs2)[C@@H](c2ccccc2)C[C@@H]1n1cc(-c2ccc(F)cc2)nn1	0	0	0	-	-	0
Cc1ccc2occ(CN3CCN(c4ccccc4)CC3)c(=O)c2c1	?	0	23.1µM	0	?	0
Cc1ccc(N/C(=N/S(=O)(=O)c2cccs2)c2ccccc2)c(C)c1	0	?	9.2µM	?	?	0
C=CCNC(=S)Nc1ccc(Cl)c(Cl)c1	0	-	-	-	-	-
CC(=O)Nc1cccc(-c2ccnc3c2CC(C)(C(=O)NCc2cccs2)O3)c1 (configuration not stated)	0	3.26µM	0	-	-	0
Nc1nc2ccc(-c3nc4ccccc4o3)cc2s1	0	5.8µM	1µM	0	?	0
CC(C)(C)NCc1cccn1-c1sc2c(c1C#N)CCCC2	?	0	16µM	0	0	0
O=C1C(=O)c2cccnc2-c2ncccc21	4µM	3.7µM	18µM	-	-	0
CC(C)(C)C(=O)N1CCN(c2ccc(NC(=O)C3(c4ccccc4)CCCC3)cc2)CC1	0	-	-	-	-	-
CCNC(=O)CN1c2ccc(Br)cc2-c2ccccc2S1(=O)=O	0	-	-	-	-	-
COc1ccc(C(=O)C2CCN(C(=O)c3ccc(OC)cc3)CC2)cc1	0	?	6.5µM	0	0	0
COc1ccc(-c2cn3cc(Cl)ccc3n2)cc1OC	?	0	16.4µM	0	0	0
COc1ccccc1Nc1nc(-c2ccccc2F)nc2ccccc12	?	?	8.2µM	-	-	0
COc1cccc(CNC(=O)COC(=O)CNC(=O)c2ccc(-c3ccccc3)cc2)c1	0	0	?	0	0	0
O=C1CCC(C(=O)N2CCOCC2)CN1Cc1ccc(Cl)cc1 (configuration not stated)	0	0	?	0	0	0
O=C(NC1CCCC1)C(c1ccc(Cl)cc1)N(Cc1ccc(F)cc1)C(=O)CCl (configuration not stated)	-	0	0	?	0	0
Cn1cccc1C(=O)OCC(=O)Nc1sccc1C#N	0	?	16.4µM	0	0	0
CC(=O)Nc1ccc(N/C=C/C(=O)c2ccc(C)o2)cc1	0	0	0	0	23µM	0

Assay outcomes as filed in PubChem BioAssay.
